# Over roughly 35,000 sequences, “fluorescence intensity (a.u.)” has its median near 10,000; the highest 2% begin near 52,000. The full list was thinned out, with the highest values kept by preference.
# Biological target: T1, OsWOX13 (Oryza sativa, UniProt Q5QMM3 1-267)
# T1 sequence: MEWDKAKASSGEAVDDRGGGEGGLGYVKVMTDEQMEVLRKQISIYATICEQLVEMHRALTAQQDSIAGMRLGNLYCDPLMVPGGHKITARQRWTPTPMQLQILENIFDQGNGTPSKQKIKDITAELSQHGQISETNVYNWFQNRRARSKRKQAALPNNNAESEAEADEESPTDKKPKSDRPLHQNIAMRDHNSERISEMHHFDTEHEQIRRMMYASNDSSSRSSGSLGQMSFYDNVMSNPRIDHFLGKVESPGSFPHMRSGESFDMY
# Assay: protein-binding microarray (RPBM); PBS, 2% BSA, 51.3 ng/ul salmon testes DNA, 50 uM zinc acetate, 200 nM TF, 25 C, 1 h; high values mean tight binding
# Details: protein: recombinant; tags: N-terminal polyhistidine and DsRed monomer fusion (pET32a); label: CyDye5-dUTP incorporated in the synthesized complementary strand; 3' TTTTT single-stranded linker to array surface; dsDNA, one strand shown
# How it was run: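 Transcription factors were each fused at the N-terminus to a polyhistidine tag plus DsRed and expressed in E. coli BL21-CodonPlus before Ni–NTA purification. Binding to a double-stranded custom Agilent array was carried out with 200 nM protein at 25 °C for 1 h in PBS, 2% BSA, salmon testes DNA and 50 µM zinc acetate. The binding signal is per-feature fluorescence intensity, in arbitrary units, on an Axon 4000B scanner.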
row,Sequence,binding signal
1,GATAACTGGATTCATCTGTCTCCTCAACGTGTGGTCTGTACGGAGTCACCTAGTGCAG,19900 fluorescence intensity (a.u.)
2,AGTTATTGATAACATAAGCCTTAAAAGTTCGCCCTAACCTCGGAGTCACCTAGTGCAG,4600 fluorescence intensity (a.u.)
3,CTTAACAACTGAACTGATTGAGACAGTAGATGAAATGGAACGGAGTCACCTAGTGCAG,21400 fluorescence intensity (a.u.)
4,GACAGATTAATTAAAGAATCATCATTACTGCGATGCGACCCGGAGTCACCTAGTGCAG,16600 fluorescence intensity (a.u.)
5,TCCTTTATTATCTGTAATTGTAAAATCTTCAGATGAACACCGGAGTCACCTAGTGCAG,6210 fluorescence intensity (a.u.)
6,GATAATTCTTATGTTACTGACTAATATGATAGTACTGAGTCGGAGTCACCTAGTGCAG,5770 fluorescence intensity (a.u.)
7,AGTAATTAGTATGACCACCCTAATATACGGTAGTATGGTACGGAGTCACCTAGTGCAG,27200 fluorescence intensity (a.u.)
8,TTGATTGAAATTGGAGATGATGTGACTGAAAAGTTGTGTGCGGAGTCACCTAGTGCAG,41800 fluorescence intensity (a.u.)
9,GTGCATTATCGATCATAATTAGCAGGTGAGAGATATTTAACGGAGTCACCTAGTGCAG,4060 fluorescence intensity (a.u.)
10,TCATGGTGATTGCGGCATGAGAGAGTGAGGGTTCTGCGAGCGGAGTCACCTAGTGCAG,10300 fluorescence intensity (a.u.)
11,TTTGATTCTTTTAAATTAAATAATTTTAAAGTCATTGATACGGAGTCACCTAGTGCAG,21100 fluorescence intensity (a.u.)
12,GAAGTGATTGATATTTGAGCAATTAGTCCGTTGTCAGGGTCGGAGTCACCTAGTGCAG,62400 fluorescence intensity (a.u.)
13,GCACCGTTGATGAAATTGCCGTTAGAATTTCGATCATCCCCGGAGTCACCTAGTGCAG,4810 fluorescence intensity (a.u.)
14,CCAAATGATTAATTTGGAGGACTTATTTGGACGTTTTGAACGGAGTCACCTAGTGCAG,42300 fluorescence intensity (a.u.)
15,AGTTGATTGGTAAAGTGACATGCTTGAACACTGTTGGAGCCGGAGTCACCTAGTGCAG,54000 fluorescence intensity (a.u.)
16,TCTGATTAATTTGACGGCCACAAAATACTTAGTTTGGCAACGGAGTCACCTAGTGCAG,65000 fluorescence intensity (a.u.)
17,TATTTTAGATTGATATACAATCTTTTGTGGTGTTAGCACTCGGAGTCACCTAGTGCAG,52900 fluorescence intensity (a.u.)
18,TGGAAGTCAAGTCACTAATTGGAAGAAGATGGTGATAATGCGGAGTCACCTAGTGCAG,16600 fluorescence intensity (a.u.)
19,TTTTGATCACACCATGATTGATGCACAAATCCATATGAACCGGAGTCACCTAGTGCAG,36800 fluorescence intensity (a.u.)
20,CCCAAACGCCCTGAAATCAAATTGAATATTCCAATTTGCACGGAGTCACCTAGTGCAG,4630 fluorescence intensity (a.u.)
21,AACCAGATTCACCGTGATTAGTTTCACCCTAGTCTAGTCTCGGAGTCACCTAGTGCAG,10800 fluorescence intensity (a.u.)
22,AATTAAATTTTAACTATTAATATTATATTTTATAAATATTCGGAGTCACCTAGTGCAG,6480 fluorescence intensity (a.u.)
23,ATTATTTGATTGTGGTTTAATTGTTGGTGCAACAGGGTTACGGAGTCACCTAGTGCAG,47900 fluorescence intensity (a.u.)
24,ATCTGTAATTTATTTTATTATTAGTCTACGCTTAATACTTCGGAGTCACCTAGTGCAG,22000 fluorescence intensity (a.u.)
25,CTACAAAATTAAGCTGATAGCAACATCATTCACACATGGACGGAGTCACCTAGTGCAG,4120 fluorescence intensity (a.u.)
26,GAAATTAAACTAATATTTCGGCCCATCAAGGGCTCGCTTGCGGAGTCACCTAGTGCAG,8580 fluorescence intensity (a.u.)
27,AGTAATTTTGGTACAATTAATAAATAAATCTGATACCTCACGGAGTCACCTAGTGCAG,21200 fluorescence intensity (a.u.)

row,Sequence,binding signal
1,ACTTGACAGCCCTAATTGATCTTATTACATGCAGAGGATCCGGAGTCACCTAGTGCAG,56300 fluorescence intensity (a.u.)
2,ACAGTTCCTTTGTGCCAATCATTGAACCCGGGAATGCTGGCGGAGTCACCTAGTGCAG,4780 fluorescence intensity (a.u.)
3,AGACAATGATAGTGATAATTAACAAATTCAGTTTAAGATCCGGAGTCACCTAGTGCAG,19700 fluorescence intensity (a.u.)
4,TTTCTTGATTTGGTTGGGATTGGTTGTTCTTGGGCTTATCCGGAGTCACCTAGTGCAG,24600 fluorescence intensity (a.u.)
5,GATTAATTTAGAAATTTTGAATTCTATTACATAATGATCACGGAGTCACCTAGTGCAG,20600 fluorescence intensity (a.u.)
6,TATGATATGTCAAATCCTATAATTTCTTCGTCCCAAAATGCGGAGTCACCTAGTGCAG,3440 fluorescence intensity (a.u.)
7,ACTATATAATTAAAATAGATTTCACCCGTTGCAACGCACGCGGAGTCACCTAGTGCAG,13300 fluorescence intensity (a.u.)
8,GCTAATAGATTGCTATTGTATCTGCTCTTATGCATGATCGCGGAGTCACCTAGTGCAG,61200 fluorescence intensity (a.u.)
9,TATCTACTAATTTAACTTATAAATGGGTTTATGGGTTGACCGGAGTCACCTAGTGCAG,11200 fluorescence intensity (a.u.)
10,TTTGTTAAATTTCTCAATTGATTCATAATTCTTTATTAGCCGGAGTCACCTAGTGCAG,10300 fluorescence intensity (a.u.)
11,GCTCTAAGGGTGGGTTTTGATGGGAGGTTTTGGATGGATACGGAGTCACCTAGTGCAG,6370 fluorescence intensity (a.u.)
12,TTCTCTAATTGGTAATTCATGATTAATCACTCCTACTTTACGGAGTCACCTAGTGCAG,48000 fluorescence intensity (a.u.)
13,TCATAATTGGATGGCATTGTACTGTGATTTGTTTGTGTTGCGGAGTCACCTAGTGCAG,49200 fluorescence intensity (a.u.)
14,ATGATCAATCAGTAGATTATGCCCTGGTTATTCTTTATAACGGAGTCACCTAGTGCAG,25400 fluorescence intensity (a.u.)
15,GTTGAGATTAATTGTTCTATACTACTTTCTCTATCTAAAACGGAGTCACCTAGTGCAG,7990 fluorescence intensity (a.u.)
16,CTGGTTCTTGATTATTATTAGGATTAGTTTGTTCCTTTGTCGGAGTCACCTAGTGCAG,16900 fluorescence intensity (a.u.)
17,CTCGCCGTCCATCCTTCCCTGCGTCCAATCCCCACCCTCCCGGAGTCACCTAGTGCAG,60200 fluorescence intensity (a.u.)
18,AATTGATTAAGATGATGATGAAAGATAATACAGCTCGATCCGGAGTCACCTAGTGCAG,27100 fluorescence intensity (a.u.)
19,ACTTACAAATTTTGTACTCAATTGAGATGTGCTTCGATTGCGGAGTCACCTAGTGCAG,5640 fluorescence intensity (a.u.)
20,GATAAGTAAATTAATTGGAAGAAAGAAATCAGTGGGGAGGCGGAGTCACCTAGTGCAG,13500 fluorescence intensity (a.u.)
21,CACATCAACCTGCACCAATCATGCCATCGAGATCACAACACGGAGTCACCTAGTGCAG,3970 fluorescence intensity (a.u.)
22,CCCCATCTGTATTTTAAATTTATATCCGCCACTGATTGTACGGAGTCACCTAGTGCAG,4240 fluorescence intensity (a.u.)
23,TGATTGGTAATCAATCAATTATTATCATATACTCGCACTGCGGAGTCACCTAGTGCAG,62300 fluorescence intensity (a.u.)
24,AGGGTTAAATTGTCAAAATTTGTGCGACACAAACACACTCCGGAGTCACCTAGTGCAG,10900 fluorescence intensity (a.u.)
25,TGTTAATCTTGCTGATTTTGTTATTGATTTTAATGCTATGCGGAGTCACCTAGTGCAG,17300 fluorescence intensity (a.u.)
26,GCAAATTAACTTAATTAATAAGTTGAGCAGCCTGTAGGCCCGGAGTCACCTAGTGCAG,58200 fluorescence intensity (a.u.)

# Source: publication PMC7819943, “Rice protein-binding microarrays: a tool to detect cis-acting elements near promoter regions in rice”
